# According to PubChem BioAssay (EPA / NIEHS):
# “And” between values parts separate entries of the source, which are not always exact repeats. Equal values may be shown once. Inconclusive results are not listed. The source made the active and inactive calls. Rule for the calls, unless noted: active = hit-call score of the fitted dose curve at least 0.9, where 1 is the maximum; inconclusive = response in the unintended direction; inactive = score below 0.9.
# Columns and labels:
# [1] = test system: Sodium/Iodide Symporter (NIS), SLC5A5 (gene 6528); assay: CPHEA_Stoker_NIS_Inhibition_RAIU: CPHEA's Radioactive Iodide Uptake (RAIU) Assay for Sodium/Iodide Symporter (NIS) Inhibition, Stoker and Laws Labs (AID 2283841)
# Summary of the method: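 hNIS-HEK293T-EPA cells incubated 2 h at room temperature with compound (0.001–100 uM, 0.5% DMSO) and 329 pM final 125I in HBSS/10 mM HEPES, pH 7.4. Intracellular 125I counted; normalised to DMSO maximal uptake, triplicate, three biological replicates.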
# [2] = test system: frog Estrogen Receptor (ER2), gene 100174814; assay: ATG_frER2_XSP2: Attagene TRANS-FACTORIAL Multi-Species (XSP2) HepG2 Assay for frog Estrogen Receptor (ER2) (AID 2283828)
# Summary of the method: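 Human liver HepG2, transient MRTU transfection (TRANS format, exogenous NR–Gal4). 24 h cpd exposure. Total RNA → RT → PCR → FAM label → HpaI cut → CE. Positive direction vs DMSO.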
# [3] = biological target: Peroxisome proliferator-activated receptor gamma (Homo sapiens) (UniProt P37231); assay: ATG_hPPARg_XSP2: Attagene TRANS-FACTORIAL Multi-Species (XSP2) HepG2 Assay for human Peroxisome Proliferator-activated Receptor gamma (PPARg) (AID 2283829);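 note: actives raise reporter mRNA above DMSO so AC50 reflects PPARg activation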
# Summary of the method: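 After transfecting HepG2 with GAL4-UAS reporter constructs, cells are dosed for 24 h; total RNA is reverse-transcribed, PCR-amplified, FAM-labeled, HpaI-digested and resolved by capillary electrophoresis. Activity is measured as mRNA induction relative to DMSO.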
# [4] = biological target: mouse Peroxisome Proliferator-activated Receptor gamma (PPARg), Pparg (gene 19016) (UniProt P37238); assay: ATG_mPPARg_XSP2: Attagene TRANS-FACTORIAL Multi-Species (XSP2) HepG2 Assay for mouse Peroxisome Proliferator-activated Receptor gamma (PPARg) (AID 2283830);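 note: hits are gains in reporter mRNA above DMSO so AC50 marks activation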
# Summary of the method: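 HepG2 cells transiently transfected with GAL4-UAS reporter units for chimeric NR-Gal4 proteins including mouse PPARg, exposed 24 h; medium contained 3 nM 6-alpha-fluorotestosterone and 1.5 nM norgestrel. Reporter mRNA quantified by RT-PCR, HpaI digestion and capillary electrophoresis, vs DMSO.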
# [5] = biological target: Nuclear receptor subfamily 1 group I member 2 (Mus musculus) (UniProt O54915); assay: ATG_mPXR_XSP2: Attagene TRANS-FACTORIAL Multi-Species (XSP1) HepG2 Assay for mouse Pregnane X Receptor (PXR) (AID 2283831)
# Summary of the method: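 Reporter transcripts were quantified by RT-PCR, FAM primer extension, HpaI digestion and capillary electrophoresis after 24 h of chemical exposure in transiently transfected HepG2 cells carrying chimeric receptor-GAL4 constructs; DMSO served as baseline.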
# [6] = biological target: zebrafish Thyroid Hormone Receptor alpha (TRa), thraa (gene 30670) (UniProt Q98867); assay: ATG_zfTRa_XSP2: Attagene TRANS-FACTORIAL Multi-Species (XSP1) HepG2 Assay for zebrafish Thyroid Hormone Receptor alpha (TRa) (AID 2283832);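 note: actives raise zebrafish TRa-Gal4 reporter transcript above DMSO baseline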
# Summary of the method: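 HepG2 cells transiently transfected with multiplexed GAL4-UAS reporter units expressing chimeric NR-Gal4 proteins; 24 h after dosing, reporter mRNA measured by RT-PCR, FAM labelling, HpaI digestion and capillary electrophoresis; gain of signal versus DMSO baseline.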
# [7] = test system: zebrafish Peroxisome Proliferator-activated Receptor gamma (PPARg), gene 557037; assay: ATG_zfPPARg_XSP2: Attagene TRANS-FACTORIAL Multi-Species (XSP2) HepG2 Assay for zebrafish Peroxisome Proliferator-activated Receptor gamma (PPARg) (AID 2283833);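 note: actives increase reporter signal over DMSO so AC50 reflects activation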
# Summary of the method: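 Multi-species TRANS format in HepG2, 24 h dosing; medium also contained 3 nM 6-alpha-fluorotestosterone and 1.5 nM norgestrel to stimulate androgen receptor. Zebrafish PPARg-GAL4 induced reporter mRNA was measured by RT-PCR/capillary electrophoresis.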
# [8] = test system: turtle Thyroid Hormone Receptor, alpha (TRa), gene 101949057; assay: ATG_trTRa_XSP2: Attagene TRANS-FACTORIAL Multi-Species (XSP1) HepG2 Assay for turtle Thyroid Hormone Receptor, alpha (TRa) (AID 2283834);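 note: hits raise reporter mRNA over the DMSO baseline so AC50 marks activators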
# Summary of the method: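 Transfection of HepG2 with multiple reporter transcription units, then chemical dosing for 24 h. Total RNA was reverse-transcribed, reporter sequences PCR-amplified and FAM-labelled, then sized by capillary electrophoresis. DMSO served as baseline.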
# [9] = ATG_M_61_XSP2: Attagene TRANS-FACTORIAL Multi-Species (XSP2) HepG2 Assay for M61 Transcription Factor (Internal Marker) (AID 2283835; active = hit-call score of the fitted dose curve at least 0.9, where 1 is the maximum; inactive = score below 0.9;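 note: reporter mRNA of an internal background marker read by RT-PCR and capillary electrophoresis; active means a rise in signal above the DMSO baseline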)
# Summary of the method: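 HepG2 cells transiently transfected with multiple GAL4-UAS reporter units; 3 nM 6-alpha-fluorotestosterone and 1.5 nM norgestrel present to stimulate androgen receptor. After 24 h compound exposure, reporter mRNA measured by RT-PCR and capillary electrophoresis fluorescence, gain-of-signal versus DMSO baseline.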
# [10] = biological target: zebrafish Thyroid Hormone Receptor beta (TRb), thrb (gene 30607) (UniProt Q9PVE4); assay: ATG_zfTRb_XSP2: Attagene TRANS-FACTORIAL Multi-Species (XSP1) HepG2 Assay for zebrafish Thyroid Hormone Receptor beta (TRb) (AID 2283836)
# Summary of the method: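 HepG2 cells transiently transfected with multiplexed GAL4-UAS reporter units expressing chimeric NR-Gal4 proteins; read 24 h after dosing. Reporter mRNA quantified by RT-PCR, 6-FAM labelling, HpaI digest and capillary electrophoresis; gain of signal fitted relative to DMSO.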
# [11] = ATG_XTT_Cytotoxicity_XSP2: Cytotoxicity Assessment in the Attagene TRANS-FACTORIAL Multi-Species (XSP2) HepG2 Assay (AID 2283837)
# Summary of the method: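 HepG2 cells, transiently transfected with multiple reporter constructs, exposed to chemical for 24 h. Cell number assessed with XTT fluorescence read-out; loss of signal fitted relative to DMSO.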
# [12] = biological target: human Thyroid hormone Receptor alpha (TRa), THRA (gene 7067) (UniProt P10827); assay: ATG_hTRa_XSP2: Attagene TRANS-FACTORIAL Multi-Species (XSP2) HepG2 Assay for human Thyroid hormone Receptor alpha (TRa) (AID 2283838)
# Summary of the method: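 HepG2 cells transiently transfected with multiplexed GAL4-UAS reporter units and exogenous NR-GAL4 chimeras; 24 h chemical exposure with 3 nM 6-alpha-fluorotestosterone and 1.5 nM norgestrel present. Reporter mRNA measured by RT-PCR, FAM labelling, HpaI digestion, capillary electrophoresis; gain-of-signal versus DMSO.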
# [13] = biological target: frog Thyroid hormone Receptor alpha (TRa), thra-a (gene 397942) (UniProt P15204); assay: ATG_frTRa_XSP2: Attagene TRANS-FACTORIAL Multi-Species (XSP2) HepG2 Assay for frog Thyroid hormone Receptor alpha (TRa) (AID 2283839)
# Summary of the method: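 Transfect HepG2 with multiple reporter units (GAL4-UAS), dose chemical, incubate 24 h. Isolate RNA, reverse-transcribe, PCR-amplify reporter, label with 6-FAM by primer extension, digest with HpaI, run capillary electrophoresis; induction scored against DMSO.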
# [14] = biological target: human Thyroid hormone Receptor beta (TRb), THRB (gene 7068) (UniProt P10828); assay: ATG_hTRb_XSP2: Attagene TRANS-FACTORIAL Multi-Species (XSP2) HepG2 Assay for human Thyroid hormone Receptor beta (TRb) (AID 2283840);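 note: actives raise reporter mRNA so potency reflects agonist-like gain of signal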
# Summary of the method: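 Transient transfection of human HepG2 with multi-species NR-Gal4/GAL4-UAS reporter constructs; 24 h compound treatment; RNA isolation, reverse transcription, PCR and HpaI digest; capillary electrophoresis of labeled fragments; activity fitted upward versus DMSO.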
# [15] = CEETOX_H295R_11DCORT_noMTC: CeeTox H295R High-throughput Steroidogenesis Assay for 11-Deoxycortisol (11DCORT), maximum tolerated concentration (MTC) filtered results only (AID 2283911; active = hit-call score of the fitted dose curve at least 0.9, where 1 is the maximum; inactive = score below 0.9); details: actives raise or lower the signal
# Summary of the method: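 Steroidogenesis was stimulated in H295R cells with 10 uM forskolin for 48 h before a 48 h chemical exposure. Secreted 11-deoxycortisol was measured by tandem mass spectrometry and fitted bidirectionally against DMSO controls.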
# [16] = CEETOX_H295R_OHPREG_noMTC: CeeTox H295R High-throughput Steroidogenesis Assay for OH-Pregnenolone (OHPREG), maximum tolerated concentration (MTC) filtered results only (AID 2283912; active = hit-call score of the fitted dose curve at least 0.9, where 1 is the maximum; inactive = score below 0.9); details: actives raise or lower the signal
# Summary of the method: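 H295R human adrenal cells, forskolin-prestimulated (10 uM, 48 h), then exposed to test chemical in 0.1% DMSO for 48 h. 17alpha-hydroxypregnenolone in medium measured by HPLC-MS/MS after MTBE extraction; bidirectional fit versus DMSO, concentrations not MTC-filtered.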
# [17] = CEETOX_H295R_OHPROG_noMTC: CeeTox H295R High-throughput Steroidogenesis Assay for OH-Progesterone (OHPROG), maximum tolerated concentration (MTC) filtered results only (AID 2283914; active = hit-call score of the fitted dose curve at least 0.9, where 1 is the maximum; inactive = score below 0.9); details: actives raise or lower the signal
# Summary of the method: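 H295R human adrenal cells prestimulated 48 h with 10 uM forskolin, then exposed 48 h to test chemical (0.1% DMSO final). Medium 17alpha-hydroxyprogesterone extracted with MTBE, quantified by HPLC-MS/MS; bidirectional fit versus DMSO, concentrations not MTC-filtered.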
# [18] = CEETOX_H295R_CORTISOL_noMTC: CeeTox H295R High-throughput Steroidogenesis Assay for Cortisol, maximum tolerated concentration (MTC) filtered results only (AID 2283916; active = hit-call score of the fitted dose curve at least 0.9, where 1 is the maximum; inactive = score below 0.9); details: actives raise or lower the signal
# Summary of the method: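 H295R adrenal cells were pre-stimulated 48 h with 10 uM forskolin, then exposed 48 h to test chemical in 0.1% DMSO. Medium cortisol was measured by MTBE extraction and HPLC-MS/MS; bidirectional fit versus DMSO, concentrations not MTC-filtered.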
# [19] = CEETOX_H295R_CORTIC_noMTC: CeeTox H295R High-throughput Steroidogenesis Assay for Corticosterone (CORTIC), maximum tolerated concentration (MTC) filtered results only (AID 2283917; active = hit-call score of the fitted dose curve at least 0.9, where 1 is the maximum; inactive = score below 0.9); details: actives raise or lower the signal
# Summary of the method: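 H295R, 10 uM forskolin prestim 48 h → test chem (0.1% DMSO final) 48 h → media MTBE extraction → HPLC-MS/MS corticosterone. Bidirectional fit vs DMSO baseline; no MTT-based MTC filtering.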
# [20] = CEETOX_H295R_DOC_noMTC: CeeTox H295R High-throughput Steroidogenesis Assay for DOC, maximum tolerated concentration (MTC) filtered results only (AID 2283918; active = hit-call score of the fitted dose curve at least 0.9, where 1 is the maximum; inactive = score below 0.9); details: actives raise or lower the signal
# Summary of the method: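 H295R cells prestimulated 48 h with 10 uM forskolin, then exposed 48 h to test chemical (0.1% DMSO final). Medium 11-deoxycorticosterone extracted with MTBE, quantified by HPLC-MS/MS; bidirectional fit versus DMSO, concentrations not MTC-filtered.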
# Nuclear receptor subfamily 1 group I member 2 (Mus musculus), sequence (O54915 whole entry, looked up, the tested form may be a part): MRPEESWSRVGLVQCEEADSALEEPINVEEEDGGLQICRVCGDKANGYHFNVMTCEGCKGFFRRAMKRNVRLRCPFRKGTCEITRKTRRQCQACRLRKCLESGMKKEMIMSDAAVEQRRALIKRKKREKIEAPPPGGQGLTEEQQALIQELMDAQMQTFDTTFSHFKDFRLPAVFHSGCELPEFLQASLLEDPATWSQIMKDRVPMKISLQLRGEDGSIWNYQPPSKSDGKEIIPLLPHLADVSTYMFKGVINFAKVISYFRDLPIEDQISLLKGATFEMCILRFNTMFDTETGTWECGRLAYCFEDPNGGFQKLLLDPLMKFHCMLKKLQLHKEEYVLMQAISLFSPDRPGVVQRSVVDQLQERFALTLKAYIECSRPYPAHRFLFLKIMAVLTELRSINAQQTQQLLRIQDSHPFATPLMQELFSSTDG
# zebrafish Thyroid Hormone Receptor alpha (TRa), thraa (gene 30670), sequence (Q98867 whole entry, looked up, the tested form may be a part): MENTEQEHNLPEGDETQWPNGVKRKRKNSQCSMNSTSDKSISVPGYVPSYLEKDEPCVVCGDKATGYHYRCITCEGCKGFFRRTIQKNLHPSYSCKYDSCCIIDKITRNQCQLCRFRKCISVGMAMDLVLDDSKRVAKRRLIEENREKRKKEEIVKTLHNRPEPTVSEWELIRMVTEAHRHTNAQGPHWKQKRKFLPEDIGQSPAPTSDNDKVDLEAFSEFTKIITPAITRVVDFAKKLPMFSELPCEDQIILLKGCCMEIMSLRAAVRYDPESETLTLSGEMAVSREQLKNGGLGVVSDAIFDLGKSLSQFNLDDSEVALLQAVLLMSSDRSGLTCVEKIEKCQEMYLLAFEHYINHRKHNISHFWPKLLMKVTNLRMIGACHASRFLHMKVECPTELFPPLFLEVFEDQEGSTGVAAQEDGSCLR
# human Thyroid hormone Receptor beta (TRb), THRB (gene 7068), sequence (P10828 whole entry, looked up, the tested form may be a part): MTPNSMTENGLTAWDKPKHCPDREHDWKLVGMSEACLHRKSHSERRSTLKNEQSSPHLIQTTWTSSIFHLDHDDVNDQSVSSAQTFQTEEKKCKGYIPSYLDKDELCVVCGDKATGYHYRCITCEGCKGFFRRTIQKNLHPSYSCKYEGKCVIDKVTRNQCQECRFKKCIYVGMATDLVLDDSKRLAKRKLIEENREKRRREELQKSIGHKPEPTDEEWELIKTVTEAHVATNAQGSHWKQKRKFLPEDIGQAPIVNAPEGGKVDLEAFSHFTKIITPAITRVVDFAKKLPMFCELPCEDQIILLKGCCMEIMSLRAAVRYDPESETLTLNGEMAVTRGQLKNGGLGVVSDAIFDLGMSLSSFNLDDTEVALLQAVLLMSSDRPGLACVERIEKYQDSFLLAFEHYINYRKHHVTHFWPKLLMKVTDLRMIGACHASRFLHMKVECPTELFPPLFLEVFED
# zebrafish Thyroid Hormone Receptor beta (TRb), thrb (gene 30607), sequence (Q9PVE4 whole entry, looked up, the tested form may be a part): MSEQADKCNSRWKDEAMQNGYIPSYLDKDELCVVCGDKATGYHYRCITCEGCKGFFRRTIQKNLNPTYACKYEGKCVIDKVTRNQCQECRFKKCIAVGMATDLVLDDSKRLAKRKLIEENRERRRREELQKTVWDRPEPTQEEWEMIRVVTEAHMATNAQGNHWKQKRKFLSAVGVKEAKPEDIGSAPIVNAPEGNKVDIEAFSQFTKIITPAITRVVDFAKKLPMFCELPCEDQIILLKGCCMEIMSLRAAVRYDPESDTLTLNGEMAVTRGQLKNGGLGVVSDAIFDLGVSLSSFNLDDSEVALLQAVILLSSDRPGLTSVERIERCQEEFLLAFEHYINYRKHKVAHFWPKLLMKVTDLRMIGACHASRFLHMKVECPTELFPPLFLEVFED
# human Thyroid hormone Receptor alpha (TRa), THRA (gene 7067), sequence (P10827 whole entry, looked up, the tested form may be a part): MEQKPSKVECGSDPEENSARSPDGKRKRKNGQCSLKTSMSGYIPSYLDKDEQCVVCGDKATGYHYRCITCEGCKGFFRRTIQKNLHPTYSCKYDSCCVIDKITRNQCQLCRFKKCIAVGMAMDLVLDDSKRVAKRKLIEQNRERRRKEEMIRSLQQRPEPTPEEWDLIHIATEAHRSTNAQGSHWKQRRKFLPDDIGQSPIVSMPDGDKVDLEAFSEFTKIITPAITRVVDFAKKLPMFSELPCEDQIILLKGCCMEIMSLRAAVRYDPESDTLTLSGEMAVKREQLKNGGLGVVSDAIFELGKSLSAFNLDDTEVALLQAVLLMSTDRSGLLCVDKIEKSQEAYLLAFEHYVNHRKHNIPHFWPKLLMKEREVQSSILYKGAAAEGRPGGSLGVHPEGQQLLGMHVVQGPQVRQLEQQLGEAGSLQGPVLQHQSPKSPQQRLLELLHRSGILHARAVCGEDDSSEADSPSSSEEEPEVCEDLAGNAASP
# Peroxisome proliferator-activated receptor gamma (Homo sapiens), sequence (P37231 whole entry, looked up, the tested form may be a part): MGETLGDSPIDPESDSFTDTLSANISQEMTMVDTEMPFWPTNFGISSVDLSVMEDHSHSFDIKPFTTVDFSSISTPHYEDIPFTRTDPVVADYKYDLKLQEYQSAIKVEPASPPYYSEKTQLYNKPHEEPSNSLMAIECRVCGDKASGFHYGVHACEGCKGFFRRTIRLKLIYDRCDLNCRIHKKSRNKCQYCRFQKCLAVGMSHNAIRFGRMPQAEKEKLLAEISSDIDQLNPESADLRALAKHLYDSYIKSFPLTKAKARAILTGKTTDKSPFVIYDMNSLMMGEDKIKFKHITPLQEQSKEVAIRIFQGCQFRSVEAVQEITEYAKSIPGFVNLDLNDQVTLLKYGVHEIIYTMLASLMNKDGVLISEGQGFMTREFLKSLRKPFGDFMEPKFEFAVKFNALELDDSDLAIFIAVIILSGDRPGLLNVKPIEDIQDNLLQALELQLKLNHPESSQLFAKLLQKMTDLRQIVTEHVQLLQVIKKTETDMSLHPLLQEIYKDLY
# frog Thyroid hormone Receptor alpha (TRa), thra-a (gene 397942), sequence (P15204 whole entry, looked up, the tested form may be a part): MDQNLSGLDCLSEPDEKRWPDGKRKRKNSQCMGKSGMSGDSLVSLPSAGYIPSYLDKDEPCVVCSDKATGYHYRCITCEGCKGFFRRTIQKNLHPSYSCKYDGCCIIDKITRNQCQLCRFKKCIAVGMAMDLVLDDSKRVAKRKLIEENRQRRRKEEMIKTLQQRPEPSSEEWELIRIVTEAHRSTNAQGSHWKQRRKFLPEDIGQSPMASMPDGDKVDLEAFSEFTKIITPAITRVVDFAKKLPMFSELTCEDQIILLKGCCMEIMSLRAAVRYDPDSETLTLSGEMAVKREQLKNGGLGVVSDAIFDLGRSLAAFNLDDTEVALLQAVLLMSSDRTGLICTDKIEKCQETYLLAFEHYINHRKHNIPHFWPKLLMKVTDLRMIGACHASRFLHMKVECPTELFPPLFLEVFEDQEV
# mouse Peroxisome Proliferator-activated Receptor gamma (PPARg), Pparg (gene 19016), sequence (P37238 whole entry, looked up, the tested form may be a part): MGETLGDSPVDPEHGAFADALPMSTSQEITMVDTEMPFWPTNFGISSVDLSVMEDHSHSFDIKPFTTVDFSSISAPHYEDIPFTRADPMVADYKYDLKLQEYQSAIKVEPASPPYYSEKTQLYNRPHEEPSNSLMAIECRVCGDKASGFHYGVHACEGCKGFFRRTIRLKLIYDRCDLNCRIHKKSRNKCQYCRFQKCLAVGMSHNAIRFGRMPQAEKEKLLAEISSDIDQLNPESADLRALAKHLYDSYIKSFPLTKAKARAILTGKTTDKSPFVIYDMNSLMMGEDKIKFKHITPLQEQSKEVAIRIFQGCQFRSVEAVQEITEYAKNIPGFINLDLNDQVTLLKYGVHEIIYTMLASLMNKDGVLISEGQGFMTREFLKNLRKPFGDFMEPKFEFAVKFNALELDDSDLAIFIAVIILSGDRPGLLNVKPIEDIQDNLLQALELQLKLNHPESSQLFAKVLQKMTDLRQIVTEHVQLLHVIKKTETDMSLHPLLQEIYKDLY
smiles,measurement,setting,value
CCCCCCCCCCCCCCN(CCO)CCO,outcome,[1],inactive
O=C(CC(=O)c1ccccc1)c1ccccc1,outcome,[1],inactive
COc1ccc(N=Nc2cc(C)c(N=Nc3ccc(S(=O)(=O)O)cc3)cc2OC)cc1,outcome,[1],inactive
C[C@H]1O[C@@H](O[C@H]2[C@@H](O)C[C@H](O[C@H]3[C@@H](O)C[C@H](O[C@H]4CC[C@@]5(C)[C@H](CC[C@@H]6[C@@H]5C[C@@H](O)[C@]5(C)[C@@H](C7=CC(=O)OC7)CC[C@]65O)C4)O[C@@H]3C)O[C@@H]2C)C[C@H](O)[C@@H]1O,AC50,[1],1.12 µM (active)
CCCCCC(C=O)=Cc1ccccc1,outcome,[1],inactive
CC(CN=Cc1ccccc1O)N=Cc1ccccc1O (stereo unspecified),outcome,[1],inactive
CCOc1ccc(N=Nc2ccc(C=Cc3ccc(N=Nc4ccc(OCC)cc4)cc3S(=O)(=O)O)c(S(=O)(=O)O)c2)cc1,outcome,[1],inactive
OCC#CCO,outcome,[1],inactive
Cc1cc(=O)oc2cc(N(C)C)ccc12,AC50,[2],48.9 µM (active)
same,AC50,[3],24.8 µM (active) and 17 µM (active)
same,AC50,[4],33.5 µM (active) and 27.8 µM (active)
same,AC50,[5],4.03 µM (active) and 6.44 µM (active)
same,outcome,[6],inactive
same,outcome,[7],inactive
same,outcome,[8],inactive
same,outcome,[9],inactive
same,outcome,[10],inactive
same,outcome,[11],inactive
same,outcome,[12],inactive
same,outcome,[13],inactive
same,outcome,[14],inactive
O=[N+]([O-])c1ccc(O)cc1C(F)(F)F,outcome,[1],inactive
CC=Cc1ccc(OC)c(OC)c1,outcome,[15],inactive
same,outcome,[16],inactive
same,outcome,[17],inactive
same,outcome,[18],inactive
same,AC50,[19],39.5 µM (active)
same,outcome,[20],inactive
CCCCCCCCC=CCCCCCCCC1=NCCN1CCO,outcome,[1],inactive
CCCCC(CC)COC(=O)c1ccc(O)cc1 (stereo unspecified),AC50,[5],56.4 µM (active)
same,outcome,[6],inactive
same,AC50,[7],60 µM (active)
same,outcome,[10],inactive
same,outcome,[13],inactive
same,outcome,[14],inactive
same,AC50,[1],10.4 µM (active)
